# Measured values from PubChem BioAssay (NCATS).
# Results filed as inconclusive are left out. Calls of active or inactive are those of the source. The call rests on the fitted dose curve; in most records, active means well fitted inhibition curve with a large enough effect; inconclusive means small, poorly fitted or top-dose-only effect; inactive means flat fitted curve, though single readings scatter.
# Assay: P-glycoprotein substrates identified in KB-8-5-11 adenocarcinoma cell line, qHTS therapeutic library screen (AID 1346987); further: nearly all actives have a fitted effect of over 65% in size
# Conditions: KB-8-5-11 (P-gp overexpressing) viability, CellTiter-Glo, 72 h; series mostly up to 44.5 µM; activity change, negative = cytotoxicity: at the top concentration
# Outline: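 Compounds are pinned in dose-response onto KB-8-5-11 cells (500 cells/well, colchicine-free medium) and left 72 h at 37 degree C. CellTiter-Glo luminescence then yields AC50 values.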
# On the % scale 0 is the no-effect control and ±100 the full control effect; potency means the concentration at half of the fitted maximal effect.
Structure (SMILES),"activity change, negative = cytotoxicity",Potency
C=C1CC[C@@H](O)[C@]2(C)CC[C@H]3C(=C)C(=O)O[C@@H]3[C@@H]12,-14.7% (inactive),
CC(C)CCNC(=O)[C@H](CC(C)C)NC(=O)[C@H]1O[C@@H]1C(=O)O,2.03% (inactive),
Cc1ccc(C)c(NS(=O)(=O)c2cc(C(=O)Nc3ccccc3-c3ccccc3)ccc2C)c1,,16.4 µM (active)
Cc1cc(C(=O)Nc2cc(Nc3ccc4c(/C=C/c5ccccn5)n[nH]c4c3)ccc2F)n(C)n1,,18.4 µM (active)
